Screening data as filed in PubChem BioAssay.
Lamin A splicing: qHTS Assay for Modulators of Lamin A Splicing; actives 0.01% (n = 200,000); HeLa LMNA splicing GFP/RFP minigene ratio, 48 h; Potency, µM (top dose mostly 46.1 µM), for the others: top-dose ratio change, negative = inhibition, hits mostly inhibitors; AID 1487, 2009; active = well fitted inhibition curve with a large enough effect in the signal ratio, with a control signal flat, not every such curve was filed as active; inconclusive = small, poorly fitted or top-dose-only effect, or effect the other way, or a change in a side signal; the % refers to the signal ratio
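S3 HeLa cells stably expressing lamin A-EGFP splicing minigene plus DsRed2, 600 cells/well, 48 h compound exposure at 37C. Laser-scanning cytometry; analysed as GFP (500-530 nm)/RFP (575-640 nm) total intensity ratio; 0.5% DMSO vehicle.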
IMPase Li cell: qHTS Assay for Identifying the Cell-Membrane Permeable IMPase Inhibitors: Potentiation with Lithium. CHO-M1 cells, IP1 TR-FRET (IP-One), carbachol + lithium. Potency, µM (top dose mostly 59.4 µM), for inactives: at the top dose activity, negative = IMPase inhibition, most hits filed as inhibitors. actives 0.35% (n = 210,000). AID 1457, 2008;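 also: IP1 builds up when IMPase is blocked and the TR-FRET signal falls; plate controls were basal vehicle for no effect and high inhibitor control for full effect; nearly all actives have a fitted effect of over 50% in size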
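Test compounds were applied to CHO-M1 cells previously cultured for 16–30 h at 2000 per well. A small lithium amount accompanied them; after 30 min at 37C, IP1 was quantified by TR-FRET.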
ALDH1A1 inh: qHTS Assay for Inhibitors of Aldehyde Dehydrogenase 1 (ALDH1A1). actives 7.3% (n = 220,000). Potency, µM (titrated, usually from 75.3 µM), for the others: at the highest dose activity, negative = inhibition, hits mostly inhibitors. Purified ALDH1A1, NADH fluorescence, propionaldehyde substrate. Aldehyde dehydrogenase 1A1 (Homo sapiens), P00352; active = well fitted inhibition curve with a large enough effect, not every such curve was filed as active; inconclusive = small, poorly fitted or top-dose-only effect, or another doubt; inactive = no such curve, though single readings can be large or run the other way;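 also: plate controls were no enzyme wells and a reference inhibitor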
HPGD block: qHTS Assay for Inhibitors of HPGD (15-Hydroxyprostaglandin Dehydrogenase). purified HPGD, NADH fluorescence kinetic, PGE2 substrate. actives 4.3% (n = 150,000). Potency, µM, without a hit: top-dose activity change, negative = inhibition, usual class: inhibitors. AID 894, 2007. 15-hydroxyprostaglandin dehydrogenase [NAD(+)] (Homo sapiens), P15428; active = well fitted inhibition curve with a large enough effect, not every such curve was filed as active; inconclusive = small, poorly fitted or top-dose-only effect, or another doubt; inactive = no such curve, though single readings can be large or run the other way
Target sequence (P15428 whole entry, looked up): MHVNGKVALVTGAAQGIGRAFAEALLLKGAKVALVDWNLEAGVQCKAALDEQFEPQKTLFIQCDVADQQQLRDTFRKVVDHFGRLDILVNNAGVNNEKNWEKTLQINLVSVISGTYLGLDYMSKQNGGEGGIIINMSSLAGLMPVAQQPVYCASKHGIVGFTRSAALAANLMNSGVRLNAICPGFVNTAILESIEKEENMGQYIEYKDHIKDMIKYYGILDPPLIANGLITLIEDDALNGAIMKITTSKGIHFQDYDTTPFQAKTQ
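20 nM HPGD preincubated 15 min at room temperature with compound in 50 mM Tris-HCl pH 8, 0.01% Tween 20. Started with 1 mM NAD+ and 30 uM prostaglandin E2; NADH fluorescence (360/450 nm) read 5 times over 30-s intervals, last minus first.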
Luc counter: Counterscreen for Luciferase (Kinase-Glo TM) Inhibition; Luciferin 4-monooxygenase (Photuris pensylvanica), Q27757; Kinase-Glo luciferase, ATP luminescence, 8 min; Potency, µM (series often up to 38.3 µM), inactives show at the highest dose activity change, negative = inhibition, actives largely listed as inhibitors; actives 0.28% (n = 200,000); also: nearly all actives have a fitted effect of over 60% in size
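Light output from Kinase-Glo luciferase with luciferin and 10 uM ATP in 50 mM imidazole pH 7.2, KCl, MgCl2, Tween 20, BSA; compound pin-delivered, 8-min ambient incubation, then luminescence read.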
* marks the source's active call; other numbers are inactive results; [ ] = dose if it differs, or a comment. Hits are enriched below; roughly 9% of the tested compounds scored in any of these assays. Unless noted, calls follow the shape of the dose curve; as a rule, active = well fitted curve in the direction sought with a large enough effect; inconclusive = small, poorly fitted or top-dose-only effect, or another doubt; inactive = no such curve, though single readings can be large; an effect the other way counts as inactive or inconclusive. Unless noted, % is scaled to controls: 0 for no effect and ±100 for the full control effect; potency is read from the fitted curve at half-maximal effect.

Screening Cc1nnc(SCCn2c(Br)nc3c2c(=O)[nH]c(=O)n3C)s1 returned Lamin A splicing 1%, IMPase Li cell -14%[38.3 µM], ALDH1A1 inh 7.9µM*, HPGD block -14% and Luc counter 0%.
Screening O=C(CSc1nc(-c2ccco2)cc(C(F)(F)F)n1)Nc1ccc2c(c1)OCO2 returned Lamin A splicing -8%, IMPase Li cell 9%, ALDH1A1 inh 2%, HPGD block -11% and Luc counter 2%.
Screening CCOc1ccc2nc(N3CCC(C(=O)N4CCN(C(=O)c5ccco5)CC4)CC3)sc2c1 returned Lamin A splicing inconclusive, IMPase Li cell 9%, ALDH1A1 inh 16µM*, HPGD block -1% and Luc counter -4%.
CC(=O)Nc1nc(=S)ss1 was read as Lamin A splicing 7%, IMPase Li cell -2%[38.3 µM], ALDH1A1 inh 3.2µM*, HPGD block 25µM* and Luc counter 2%.
For COc1cccc(S(=O)(=O)Nc2cccc(C(=O)N3CCOCC3)c2)c1 the results were Lamin A splicing 0%, IMPase Li cell 32%, ALDH1A1 inh 14µM*, HPGD block -1% and Luc counter -1%.
Cc1cc(C)c(NC(=O)CSc2nccn2C)c(C)c1 was read as Lamin A splicing 4%, IMPase Li cell 2%, ALDH1A1 inh -7%, HPGD block 6.3µM* and Luc counter 0%.
CC(=O)Nc1ccc(S(=O)(=O)NCC2CCC(C(=O)NCCC3=CCCCC3)CC2)cc1 (stereo not given) was read as Lamin A splicing 1%, IMPase Li cell -1%[38.3 µM], ALDH1A1 inh -1%, HPGD block -29% and Luc counter -1%.
For Cc1cc(C)n(CCc2nc(-c3ccco3)cs2)n1 the results were Lamin A splicing 6%, IMPase Li cell -7%[38.3 µM], ALDH1A1 inh 7.1µM*, HPGD block inconclusive and Luc counter -3%.
`CN(C)c1nc(-c2ccc3c(c2)OCO3)nc2ccccc12` gave Lamin A splicing inconclusive, IMPase Li cell 13% and ALDH1A1 inh -5%.
Screening COCCNC(=O)c1cc(-c2cccc(OC)c2)on1 returned Lamin A splicing 2%, IMPase Li cell 4%[38.3 µM], ALDH1A1 inh 8%, HPGD block 25µM* and Luc counter -8%.
Screening S=C1NC2=C(CCCC2=C2SCCCS2)C(c2ccccc2)N1 (stereo not given) returned IMPase Li cell -2%, ALDH1A1 inh 1µM* and Luc counter -4%.
`Cc1ccc(Cl)cc1N1CCN(C(=O)C2CCN(S(=O)(=O)c3cn(C)cn3)CC2)CC1` gave Lamin A splicing -10%[46 µM].
CC(=O)NC(Cc1ccc(F)cc1)C(=O)NC1CCN(c2ncccc2[N+](=O)[O-])CC1 (stereo not given) was read as Lamin A splicing -16%[46 µM], IMPase Li cell -1%, ALDH1A1 inh -1% and Luc counter 2%.
COc1cc(NC(=O)c2ccccc2F)c(OC)cc1NC(=O)CN1CCOCC1 was read as Lamin A splicing -22%[46 µM], IMPase Li cell 2%, ALDH1A1 inh 25µM* and Luc counter 1%.
`CC(=O)OC1CC(OC(C)=O)[C@]2(C)C(CC(=O)[C@]3(C)C2CC[C@@]2(C)C(C(=O)O)OC(=O)C4OC423)C1(C)C` (stereo not given in full) gave IMPase Li cell 0%, ALDH1A1 inh 0%, HPGD block -5% and Luc counter 1%.
Screening Cc1ccc(OCCCC(=O)Nc2ccc(Br)cc2)cc1 returned Lamin A splicing -11%, IMPase Li cell 17%[38.3 µM], ALDH1A1 inh -1%, HPGD block -2% and Luc counter 4%.
For CCN1C(=O)c2cccc3c(S(=O)(=O)NCCCN4CCOCC4)ccc1c23 the results were Lamin A splicing -1%, IMPase Li cell -6%[38.3 µM], ALDH1A1 inh inconclusive, HPGD block -20% and Luc counter -1%.
For CCCCn1c(SCN2C(=O)c3ccccc3C2=O)nc2cc(S(N)(=O)=O)ccc21 the results were Lamin A splicing 4%, IMPase Li cell -24%[38.3 µM], ALDH1A1 inh 28µM*, HPGD block -14% and Luc counter 12%.
CCn1nnnc1SCC(=O)Nc1ccc2c(c1)OCCO2 was read as Lamin A splicing -11%, IMPase Li cell 2%, ALDH1A1 inh inconclusive, HPGD block -10% and Luc counter -2%.
Screening O=[N+]([O-])c1ccccc1S(=O)(=O)N1CCN(CC2CC=CCC2)CC1 (stereo not given) returned Lamin A splicing -12%[46 µM], IMPase Li cell 9%, ALDH1A1 inh 14µM* and Luc counter 3%.
O=c1cc(CN2CCN(c3ccccc3)CC2)c2cc(O)c(-c3ccccc3)cc2o1 was read as Lamin A splicing 0%, IMPase Li cell -10%[38.3 µM], ALDH1A1 inh inconclusive, HPGD block -20% and Luc counter -6%.
For CCN1C(=S)SC(=O)C1=C1C=C(C)N(Cc2ccco2)C(C)=C1 the results were Lamin A splicing inconclusive, IMPase Li cell 15%[38.3 µM], ALDH1A1 inh 2.5µM*, HPGD block -29% and Luc counter -1%.
`O=C(c1cc(C(F)(F)F)cc(C(F)(F)F)c1)N1CCC[C@@]2(CCN(Cc3ccncc3)C2)C1` gave IMPase Li cell -7%, ALDH1A1 inh 1%, HPGD block -7% and Luc counter -2%.
For CC/C(=N\NC(=O)c1ccc(-c2ccccc2)cc1)C12CC3CC(CC(C3)C1)C2 the results were Lamin A splicing 2%, IMPase Li cell 1%[38.3 µM], ALDH1A1 inh 13µM*, HPGD block -25% and Luc counter 17%.
O=C(O)C1CC=CCC1C(=O)Nc1cccc(Cl)c1 (stereo not given) was read as Lamin A splicing 4%, IMPase Li cell 3%[38.3 µM], ALDH1A1 inh 18µM*, HPGD block -29% and Luc counter 1%.
Screening Cc1cc(NC(=O)CCl)n(-c2nc3ccccc3s2)n1 returned Lamin A splicing -3%[46 µM], IMPase Li cell 1%, ALDH1A1 inh 4µM* and Luc counter 2%.
Screening Cc1ccc(CNC(=O)CCS(=O)(=O)c2ccc(Br)s2)o1 returned Lamin A splicing 7%, IMPase Li cell 26%[38.3 µM], ALDH1A1 inh 22µM*, HPGD block -16% and Luc counter -1%.
For O=Cc1cc([N+](=O)[O-])ccc1N1CCOCC1 the results were Lamin A splicing 7%, IMPase Li cell -4%, ALDH1A1 inh inconclusive, HPGD block -3% and Luc counter -1%.
For CCC1/C(=N\O)CC(c2ccco2)NC1c1ccco1 (stereo not given) the results were Lamin A splicing -11%, IMPase Li cell -2%[38.3 µM], ALDH1A1 inh inconclusive, HPGD block -1% and Luc counter -2%.
For Cc1cc(NC(=O)c2ccc3c(c2)C(=O)N(C2CCCCC2)C3=O)no1 the results were Lamin A splicing -9%, IMPase Li cell -9%, ALDH1A1 inh 0%, HPGD block -4% and Luc counter 2%.
